Assay outcomes from PubChem BioAssay.
This is a sample that favours compounds with a hit; in the whole collection about 6.9% have one here.
BAZ2B inh: inhibitors of human BAZ2B bromodomain; AID 504333; Q9UIF8; 360,000 tested, 4.4% active; Potency, µM (series often up to 114 µM), actives largely listed as inhibitors; AlphaScreen BAZ2B-H3K14Ac peptide displacement; note: nearly all actives have a fitted effect of over 60% in size
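Multi-concentration screen (max 110 uM) measuring displacement of acetylated histone H3 peptide from BAZ2B by AlphaScreen, using 50 nM protein, 50 nM peptide and 10 ug/mL streptavidin donor plus Ni-chelate acceptor beads.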
PLK1 PBD inh: PLK1 (human) polo-box domain binding inhibition; P53350; Plk1 PBD binding of FITC phosphopeptide, fluorescence polarization; Potency, µM, hits mostly inhibitors; 360,000 tested, 2.8% active; AID 720504; note: series mostly up to about 57 µM; nearly all actives have a fitted effect of over 65% in size
L3MBTL1 inh: L3MBTL1 (human) inhibition | Potency, µM (top dose mostly 57.1 µM), actives largely listed as inhibitors | AlphaScreen L3MBTL1–H3K9me1 peptide binding | AID 485360 | Q9Y468 | 230,000 tested, 0.66% active; note: nearly all actives have a fitted effect of over 60% in size
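L3MBTL1 50 nM + b-AHA-H3(1-15)K9me1 75 nM, 30 min RT; compound added, 30 min RT; streptavidin donor/Ni-chelate acceptor beads 10 ug/mL each final, 30 min RT dark; AlphaScreen read.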
JMJD2A Tudor inh: blocks the human JMJD2A Tudor domain | AlphaScreen JMJD2A-Tudor / H3K4me3 peptide binding | AID 504339 | 390,000 tested, 4.4% active | O75164 | Potency, µM (titrated, usually from 114 µM), actives largely listed as inhibitors; note: nearly all actives have a fitted effect of over 50% in size
HP1b binding inh: blocks HP1-beta chromodomain binding to methylated histone tails; P83916; AlphaScreen HP1-beta / biotin-H3K9me3 peptide binding; Potency, µM (titrated, usually from 114 µM), most hits filed as inhibitors; 390,000 tested, 0.56% active; AID 540317; note: nearly all actives have a fitted effect of over 70% in size
Target sequence (P83916 whole entry, looked up): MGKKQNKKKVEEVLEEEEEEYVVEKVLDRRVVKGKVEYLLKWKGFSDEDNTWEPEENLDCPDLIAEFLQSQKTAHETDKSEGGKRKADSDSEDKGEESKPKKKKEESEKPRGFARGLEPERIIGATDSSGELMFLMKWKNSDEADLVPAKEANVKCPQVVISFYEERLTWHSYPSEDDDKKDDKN
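Compound inhibition of the preformed complex between 50 nM HP1-beta and 50 nM biotinylated H3K9me3 peptide was read by AlphaScreen. Buffer was PBS pH 7.4 with 0.01% Tween-20. Incubations ran 30 min at room temperature, with 10 ug/mL donor/acceptor beads.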
VDR inhibitor: vitamin D3 receptor (human) inhibition | Potency, µM, usual class: inhibitors | P11473 | AID 504847 | VDR-SRC2-3 peptide fluorescence polarization, 2 h | 400,000 tested, 0.93% active
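Signal is fluorescence polarization, reporting how far test compounds block the interaction of VDR with the SRC2-3 coregulator peptide after a 2 h room-temperature incubation.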
Large screens that a line does not name were inactive. Calls come from the whole dose curve; as a rule, active = well fitted curve in the direction sought with a large enough effect; inconclusive = small, poorly fitted or top-dose-only effect, or another doubt; inactive = no such curve, though single readings can be large; an effect the other way counts as inactive or inconclusive.

COc1ccc(C2C(C(=O)c3ccco3)=C(O)C(=O)N2CCc2ccccc2)cc1OC (stereo not drawn)	JMJD2A Tudor inh 79.4µM
O=S(=O)(Nc1ccc(-c2csc(-c3ccccc3)n2)cc1)c1ccc(F)cc1	none
Nc1ccc2nc(CN3CCOCC3)[nH]c2c1	BAZ2B inh 50µM, JMJD2A Tudor inh inconclusive (no result: L3MBTL1 inh)
Cc1cc(SCC(=O)c2cccc([N+](=O)[O-])c2)nc(=O)[nH]1	BAZ2B inh inconclusive, PLK1 PBD inh 21µM, JMJD2A Tudor inh inconclusive, HP1b binding inh inconclusive, VDR inhibitor inconclusive (no result: L3MBTL1 inh)
Cc1ccc2c(c1)c1c(n2CC(O)Cn2nc(C)c(Br)c2C)C(=O)CCC1 (stereo not drawn)	none
O=[N+]([O-])c1cc(C2Nc3cccc4cccc(c34)N2)ccc1Cl	BAZ2B inh inconclusive, L3MBTL1 inh inconclusive
Cc1cc(C(=O)CSc2cccc[n+]2[O-])c(C)n1-c1ccc(Br)cc1	BAZ2B inh 50µM (no result: PLK1 PBD inh, JMJD2A Tudor inh, HP1b binding inh, VDR inhibitor)
Cc1cccc(Nc2nc(N)c([N+](=O)[O-])c(N3CCCC(C)C3)n2)c1 (stereo not drawn)	BAZ2B inh 40µM, L3MBTL1 inh 32µM, JMJD2A Tudor inh 40µM
O=S(=O)(Nc1c(O)ccc2ccccc12)c1ccccc1	PLK1 PBD inh 24µM, JMJD2A Tudor inh inconclusive, HP1b binding inh inconclusive, VDR inhibitor inconclusive (no result: BAZ2B inh, L3MBTL1 inh)
CN1CCCCCC1=Nc1ccc([N+](=O)[O-])cc1	none (no result: BAZ2B inh, L3MBTL1 inh)
CC1(c2ccccc2)CC(C)(C)N2C(=O)Cc3cccc1c32 (stereo not drawn)	none (no result: L3MBTL1 inh)
Cc1ccc(Cl)cc1-n1nnc(-c2nc(-c3ccc4c(c3)OCO4)no2)c1C	none (no result: PLK1 PBD inh, L3MBTL1 inh)
Cc1ccccc1NC(=O)c1sc2nc(N3CCOCC3)c3c(c2c1N)CC(C)(C)OC3	none (no result: PLK1 PBD inh, L3MBTL1 inh)
Cc1cc(/C=N/Nc2ccc([N+](=O)[O-])cn2)c(C)n1-c1ccc(C(=O)O)cc1	BAZ2B inh 50µM, JMJD2A Tudor inh inconclusive (no result: L3MBTL1 inh)
Cc1ccc(-c2nnc(SCC(=O)Nc3cccnc3Cl)n2N)cc1	none (no result: BAZ2B inh)
COc1cccc2c1C(=O)c1ccc3ccccc3c1C2=O	BAZ2B inh inconclusive, JMJD2A Tudor inh inconclusive (no result: L3MBTL1 inh)
COCCCNc1oc(-c2ccccc2OC)nc1C#N	none
CCc1nc(SCC(=O)Nc2ccc(N(CC)CC)cc2)n[nH]1	PLK1 PBD inh 30µM (no result: BAZ2B inh, L3MBTL1 inh)
O=c1c2ccccc2sn1-c1cc(S(=O)(=O)N2CCOCC2)ccc1N1CCCC1	BAZ2B inh 14µM, PLK1 PBD inh 3µM, JMJD2A Tudor inh 22µM, VDR inhibitor inconclusive (no result: L3MBTL1 inh)
O=C(CC1SC(=Nc2ccccc2)N(CCCO)C1=O)Nc1ccc(Cl)cc1 (stereo not drawn)	none
C=CCNC(=O)c1sc(=S)n(-c2ccc(C(=O)OCC)cc2)c1N	BAZ2B inh inconclusive, PLK1 PBD inh 21µM, JMJD2A Tudor inh inconclusive, HP1b binding inh inconclusive, VDR inhibitor inconclusive
CCCC(=O)N1CCC1(C)C(=O)Nc1ccc2scnc2c1 (stereo not drawn)	none (no result: BAZ2B inh, L3MBTL1 inh, JMJD2A Tudor inh, HP1b binding inh, VDR inhibitor)
CCN1CCN(c2nc(Nc3cccc(C)c3)nc(N)c2[N+](=O)[O-])CC1	none
CCC(=O)N(C)CCc1cc2c(c(OC)c1/C=N/NC(=O)c1ccc(Br)cc1)OCO2	PLK1 PBD inh 24µM, HP1b binding inh inconclusive, VDR inhibitor inconclusive
COc1cc(Cl)c(C)cc1NC(=O)C(OC(=O)CNC(=O)c1ccccc1)c1ccccc1 (stereo not drawn)	none (no result: BAZ2B inh, PLK1 PBD inh, L3MBTL1 inh, HP1b binding inh, VDR inhibitor)
COC(=O)C1=C(N)Oc2cc(C)n(CC3CCCO3)c(=O)c2C1c1ccccc1OC (stereo not drawn)	none
CS(=O)(=O)N1CCN(c2ccc([N+](=O)[O-])c(NCc3ccc(Cl)cc3)c2)CC1	BAZ2B inh inconclusive, JMJD2A Tudor inh 89µM
CCOc1cc(C(=O)N2CC(=O)Nc3ccc(F)cc3C2c2ccccc2)cc(OCC)c1OCC (stereo not drawn)	none (no result: PLK1 PBD inh, L3MBTL1 inh)
O=C(CN1C(=O)S/C(=C/c2cccn2-c2ccc(O)cc2)C1=O)N1CCCC1	none (no result: L3MBTL1 inh)
O=C(NCc1ccccc1)Nc1ncnc2c1C(c1ccccc1)c1c(ccc3ccccc13)O2 (stereo not drawn)	none (no result: BAZ2B inh, PLK1 PBD inh, L3MBTL1 inh, HP1b binding inh, VDR inhibitor)
O=c1c2c(nc3cc(-c4ccc(F)cc4)[nH]n13)CCCC2	none
CC(C)c1c(C(=O)N/N=C/c2ccc(OCc3ccc(F)cc3)cc2)nnn1-c1nonc1N	PLK1 PBD inh 21µM (no result: L3MBTL1 inh)
COc1ccc(NC2=CC(=O)N(C)C2=O)cc1	none
CCc1ccc(Nc2n[n+](-c3ccccc3)c(-c3ccc(N(CC)CC)cc3)s2)cc1	BAZ2B inh 40µM, JMJD2A Tudor inh 40µM, HP1b binding inh inconclusive
